# Screening data as filed in PubChem.
# TTR transcr act = TTR transcription activation, primary screen. hit rate 1.3% among 92,000. AID 1117267. activation, % at 16.7 µM. SH-SY5Y TTR promoter Gaussia luciferase, luminescence; 100% = recombinant luciferase protein wells;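 active = activation above the mean of all tested compounds plus 3 SD, cut at about 9.5% in these data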;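 also: cells exposed to compounds for one day before reading; 0% = median of all test compound wells on the plate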
# HuH7 TTR inh = HuH7 TTR transcription inhibition, counter-screen; inhibition, % at 16.7 µM; shares compounds with TTR transcr act; AID 1117279; hit rate 4% among 1,100; HuH7 TTR promoter-Gaussia luciferase reporter, luminescence;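 active = average inhibition above the solvent-only control wells' mean plus 3 SD, cut at about 15% in these data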;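 also: 0% = cells with DMSO only and 100% = cells with inhibitor control FD; inhibitors lower well luminescence so higher value means more inhibition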
# TTR up confirm = human TTR transcription activation, confirmation. shares compounds with TTR transcr act. SHSY5Y TTR promoter Gaussia luciferase, luminescence; 100% = purified Lucia enzyme wells, no cells. activation, % at 16.7 µM. 1,100 tested, under 10 active;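 active = mean activation above a set limit taken from the earlier primary screen, cut at about 11% in these data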;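 also: 0% = DMSO-treated cells and 100% = recombinant Lucia luciferase without cells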
# Starred values were filed as active, the others as inactive. This is one part of a sample in which hits are shown more often than they occur.
SMILES,TTR transcr act,others
COc1ccc(CN2CCN(S(=O)(=O)c3ccccc3)CC2)c(OC)c1,2,
COc1ccc(-n2c(C)cc(C(=O)COC(=O)Cn3cnc4ccccc43)c2C)cc1,-3,
O=C(NCCc1c[nH]c2ccccc12)OCc1cn(-c2ccc(Cl)cc2)nn1,-1,
COC(=O)c1sccc1NC(=O)Nc1cccc(OC)c1,10.0*,HuH7 TTR inh=-7;TTR up confirm=0
CCCn1c(C(C)Nc2nc(-c3ccc(OC)cc3)cs2)nc2ccccc21 (stereo not drawn),7,
Cc1ccc(Nc2nc(N/N=C\c3ccc4c(c3)OCO4)nc(N3CCOCC3)n2)cc1,-3,
C=CCN1C(=O)[C@H](CC(=O)NCCCCc2ccccc2)[C@@]2(C(=O)OCC)CCCC=C12,0,
COc1cc(OC)cc(C(=O)OCC(=O)NC2CCCCCC2)c1,-2,
CCOC(=O)C1C[C@@H](O)C=CC1=O (stereo partly drawn),0,
CC(C)CNC(=O)OCc1cn(Cc2ccc(C(F)(F)F)cc2)nn1,1,
COc1ccc2c(c1)C[C@@H](CON1C(C)(C)CCCC1(C)C)N2S(=O)(=O)c1ccc(C)cc1,1,
CCN(CC)CCNC(=O)C1c2cc(OC)c(OC)cc2C(=O)N(C)C1c1cccs1 (stereo not drawn),1,
CCOC(=O)CN(C(=O)COc1nc(C)cc(C)c1C#N)c1ccc(F)cc1,-1,
CC(=O)c1noc(C)c1C(=O)Nc1nccs1,-4,
COC(=O)CSc1nc2ccccc2n1CC(=O)N(C(C)C)C(C)C,13*,HuH7 TTR inh=-5;TTR up confirm=-1
O=C(OCC#CCSc1nnc(-c2ccc(F)cc2)o1)c1ccc(F)cc1,-1,
O=C(Nc1c(-c2ccc(F)cc2)nc2ncccn12)c1ccccc1,2,
COC[C@H]1CCCN1c1cccc2c1S(=O)(=O)N1CC[C@@H](C1)O2,0,
Cc1nnc(SCC(=O)NN2C(=O)NC3(CCCCC3)C2=O)s1,11*,HuH7 TTR inh=-6;TTR up confirm=-1
COCCN(CC(=O)Nc1cccc(C)c1C)C(=O)c1ccc(S(=O)(=O)N2CCOCC2)cc1,9.8*,HuH7 TTR inh=-12;TTR up confirm=1
CC(=O)c1ccc(N2C(=NC(=O)COc3ccccc3)SC3CS(=O)(=O)CC32)cc1 (stereo not drawn),10*,HuH7 TTR inh=-10;TTR up confirm=0
CCOc1ccc(N2C(=O)CC(Sc3nc(C)cc(C)c3C#N)C2=O)cc1 (stereo not drawn),0,
O=C(OCc1cn(Cc2ccc(F)cc2)nn1)N1CCOCC1,0,
COC(CNC(=O)[C@H](Cc1ccccc1)NCC(=O)NC1CCCCC1)OC,0,
N=c1ccn(Cc2c(Cl)cccc2Cl)cc1,-3,
SMILES,TTR transcr act,others
O=C(OCc1cn(Cc2cccc(F)c2F)nn1)N1CCCC1,1,
O=C(NC(=S)Nc1ccccc1N1CCOCC1)c1ccc(Br)cc1,0,
Cc1ccccc1CN1N=C(/C=C/c2ccccc2)CCC1=O,2,
Cc1cc(C)c(-c2c(O)c3cccnc3n(C)c2=O)c(C)c1,10*,HuH7 TTR inh=-10;TTR up confirm=0
CCCC[C@H](C(=O)N(CC)c1ccccc1)[C@@H](O)c1ccc(Cl)cc1,0,
CCN1CCCC(NC(=O)c2scc3c2CCCC3)C1 (stereo not drawn),0,
Cc1[nH]c2c(ccc3cccnc32)c1C,12*,HuH7 TTR inh=-28;TTR up confirm=-1
COc1ccc(C2=Nn3c(nnc3-c3ccc(OC)cc3)SC2)cc1,-1,
O=C(NNC(=O)c1cccc(Br)c1)C(=O)N1CCCCC1,9.9*,HuH7 TTR inh=-13;TTR up confirm=0
CC(C)Cn1cnc2c1c(=O)n(CC(=O)N(C)C)c(=O)n2Cc1ccccc1,0,
O=C(c1ccc(Cn2cc(Cl)c([N+](=O)[O-])n2)cc1)N1CCN(Cc2ccccc2)CC1,2,
O=C(N[C@@H](Cc1ccc(Br)cc1)C(=O)O)OCC1c2ccccc2-c2ccccc21,0,
S=c1[nH]nc(-c2cc(-c3ccccc3)n[nH]2)n1/N=C/c1ccc(Cl)cc1,1,
C#CCNC(=O)C[C@H]1C[C@@]2(C(=O)OC)C(=C[C@H](COCc3ccccc3)O[C@@H]2C)N(CCc2ccc(OC)c(OC)c2)C1=O,2,
O=C(CN(C(=O)c1ccc2c(c1)OCCO2)c1ccccc1)NCC1CCCO1 (stereo not drawn),1,
COCO[C@@H]1CC(CO)=C[C@H]2OCO[C@H]21,7,
O=C(CN1CCOCC1)Nc1ccc(-c2nc3ccccc3[nH]2)cc1,1,
Cn1nnnc1-c1cc(Br)ccc1NC(=O)c1ccccc1,10*,HuH7 TTR inh=0;TTR up confirm=-1
c1ccc(-c2ccc(-c3ccccn3)s2)nc1,-1,
CCC[C@H]1[C@@H](NC(=O)c2ccc(Cl)c(C(F)(F)F)c2)CC[C@@]23CCCN2C(=O)CCC[C@@H]13,3,
COc1cccc(C(C)(O)c2nc(-c3cccc(C(=O)O)c3)cs2)c1 (stereo not drawn),2,
CCc1ccc2[nH]c(=O)c(CN(Cc3ccco3)C(=S)NCC3CCCO3)cc2c1 (stereo not drawn),12*,HuH7 TTR inh=-24;TTR up confirm=2
Cc1cccc(NC(=O)CSc2nnc(NC(=O)c3ccco3)s2)c1,11*,HuH7 TTR inh=-29;TTR up confirm=3
CN(C)c1nc(N(C)C)nc(N(C#N)Cc2ccc(Cl)cc2)n1,0,
O=C(Nc1ccccc1)N(CCCN1CCOCC1)Cc1cc2cc3c(cc2[nH]c1=O)OCCO3,-1,
COc1ccc(CCNC(=O)Cn2nnc(-c3ccccc3F)n2)cc1OC,-1,
CCSc1nc2ccccc2n1CC(N)=O,0,
Fc1cccc(Cc2noc(CN3CCCCC3c3ccccn3)n2)c1 (stereo not drawn),-1,
Cc1ccccc1C1CCC2(CCC(=O)N2CC[C@@H](O)c2ccccc2)CC1 (stereo partly drawn),-2,
